Measured values reported in PubChem BioAssay AID1490 (National Center for Advancing Translational Sciences (NCATS), 2009).
In all, about 310,000 compounds went through this assay and about 11,000 (3.5%) were called active. Not shown: some 4% with an inconclusive outcome. This excerpt belongs to a sample that is enriched for actives. A number with no mark means an inactive call. The call rests on the fitted dose curve; in most records, active means well fitted inhibition curve with a large enough effect; inconclusive means small, poorly fitted or top-dose-only effect, or another doubt; inactive means no such curve, though single readings can be large or run the other way.

Molecular target: 4'-phosphopantetheinyl transferase ffp (Bacillus subtilis) (UniProt Q9F4F7)
Assay: qHTS Assay for Inhibitors of Bacillus subtilis Sfp phosphopantetheinyl transferase (PPTase);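 further: the enzyme is Sfp with the accession as filed and its product quenches rhodamine fluorescence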;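 on largest response in the series, negative = inhibition: 0% = enzyme reaction without inhibitor and -100% = no enzyme wells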
Details: Biochemical Sfp PPTase activity
How it was run: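 With Hepes-Na pH 7.6 buffer containing 10 mM MgCl2, Sfp (15 nM) modified BHQ-2-YbbR (12.5 uM) using rhodamine-CoA (5 uM). Two reads 30 minutes apart at 525/598 nm yielded each well's rate.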
Potency means the concentration at half of the fitted maximal effect.

Going from `CN1CCN(C(=O)C2C3C=CC(C3)C2C(=O)O)CC1` (stereo not drawn) to `C=C(Cl)COC(=O)C1C2C=CC(C2)C1C(=O)O` (stereo not drawn), the largest response in the series, negative = inhibition falls from -2.06% to -7.02%.

First: CC(CN1CCOCC1)OC(=O)c1ccc(C(C)(C)C)cc1 (stereo not drawn)
Second: CC(=O)Nc1ccc(N2CCOCC2)c(C(=O)Nc2cccc(C)c2)c1
The largest response in the series, negative = inhibition of the first is lower: -0.906% for the first, 6.24% for the second.

Going from `Cc1cccc(N2CCN(S(=O)(=O)c3ccc(-c4cc(C)no4)s3)CC2C)c1` (stereo not drawn) to `Cc1c(NC(=O)c2cc(-c3ccc(Br)cc3)on2)c(=O)n(-c2ccccc2)n1C`, the largest response in the series, negative = inhibition falls from 13.1% to 2.71%.

Compared with `Cc1cc(C(F)(F)F)nc(SCC(=O)Nc2nccs2)n1`, `CCOC(=O)c1sc(NC(=O)CSc2ncccn2)c(C#N)c1C` is higher in largest response in the series, negative = inhibition: -13.1% for the first, 15.3% for the second.

Going from `O=C(O)c1cccc2c1C(=O)N(C1CCCC1)C2` to `CC1=C(C(=O)OC2CCCCC2)C(c2ccccc2F)NC(=O)N1` (stereo not drawn), the largest response in the series, negative = inhibition falls from 17.2% to 7.52%.

Compared with `Cc1cc(Cl)nc(NC(=O)Nc2cccc(Cl)c2)n1`, `Cc1nnc(SCC(=O)Nc2cccc(N)c2)n1-c1ccccc1` is higher in largest response in the series, negative = inhibition: -3.29% for the first, 20% for the second.

First: Cc1cc(Nc2ccccc2)n(C(=O)c2ccc(N)cc2)n1
Second: Cc1ccc(Nc2ccccc2N)cc1
The largest response in the series, negative = inhibition of the first is higher: -8.73% for the first, -23.1% for the second.

Going from `O=C1OC2(CCCCC2)CC2=C1C1O[C@](c3ccsc3)(Cc3ccccc31)O2` to `CC(CC(=O)N1CCN(c2ccccc2)CC1)c1ccccc1` (stereo not drawn), the largest response in the series, negative = inhibition rises from -2.9% to 3.18%.

Going from `COC(=O)CCc1ccccc1S(=O)(=O)N(CCC(=O)OC)Cc1ccccc1` to `CCN(CC(=O)NC(=O)NCc1ccccc1)Cc1nc2ccccc2c(=O)[nH]1`, the largest response in the series, negative = inhibition falls from -14.7% to -53%.

First: CCN(CC(=O)Nc1ccc(Cl)c(S(=O)(=O)N(C)C)c1)Cc1nc2ccccc2c(=O)[nH]1
Second: COc1cccc(CNC(=O)CN(C)S(=O)(=O)c2ccc3c(c2)c(=O)n(C)c(=O)n3C)c1
The largest response in the series, negative = inhibition of the first is lower: -31.5% for the first, -4.3% for the second.

Going from `CN1CCN(C(=O)c2cnn(-c3ccccc3)c2NC(=O)c2ccc([N+](=O)[O-])cc2)CC1` to `CCc1ccc(NC(=O)N2CCN(c3ccccc3)CC2)cc1`, the largest response in the series, negative = inhibition rises from 1.55% to 3.63%.

First: Cc1nc2ccc(NC(=S)N3CCC(C)CC3)cc2nc1C
Second: CC1CCN(C(=S)NC(=O)c2ccccc2Br)CC1
The largest response in the series, negative = inhibition of the first is higher: 15.4% for the first, 14.1% for the second.

Compared with `O=C(c1cccc([N+](=O)[O-])c1)N1CCN(C(=O)c2ccco2)CC1`, `O=C(c1ccc(S(=O)(=O)N2CCCC2)cc1)N1CCN(c2ccccc2F)CC1` is higher in largest response in the series, negative = inhibition: 3.81% for the first, 11.7% for the second.

Compared with `CC1CCN(c2ccc([N+](=O)[O-])cc2C(N)=O)CC1`, `COc1ccc(/C=C/C(=O)N2CCCC2)cc1OC` is lower in largest response in the series, negative = inhibition: 9.05% for the first, -0.604% for the second.

Compared with `O=C(NC1CCCC1)C(c1ccco1)N(C(=O)c1ccco1)c1ccc(F)cc1` (stereo not drawn), `Cc1cccc(NC(=O)c2sc3nc4c(c(-c5ccco5)c3c2N)CCC4)c1` is lower in largest response in the series, negative = inhibition: 20.8% for the first, -15.6% for the second.

Going from `COc1ccc(CCNC(=O)c2c(C)nn(-c3ccccc3)c2Cl)cc1` to `COc1ccc(OC)c(CCNC(=O)c2nn(C)c3c2CS(=O)(=O)c2ccccc2-3)c1`, the largest response in the series, negative = inhibition rises from 9.27% to 15.7%.

Going from `CN(CC1CCCO1)S(=O)(=O)c1ccc(C(=O)Nc2ccc([N+](=O)[O-])cc2)cc1` (stereo not drawn) to `COc1ccc(NC(=O)CN2C(=O)COc3ccc(S(=O)(=O)N4CCOCC4)cc32)c(OC)c1`, the largest response in the series, negative = inhibition rises from -10.7% to 15.2%.

Going from `COc1ccc(-n2cnnc2SCC(=O)Nc2cccc(S(N)(=O)=O)c2)cc1` to `COc1ccc(/C=C/c2noc(-c3ccccc3OC(C)=O)n2)cc1`, the largest response in the series, negative = inhibition falls from 3.4% to -16%.

Going from `COC(=O)c1c(NC(=O)C(=O)N2CCCCC2)sc2c1CC(C)(C)OC2` to `COc1cc(OC)c(C(=O)N2CCCC2)cc1OC`, the largest response in the series, negative = inhibition rises from -1.3% to 10.6%.

For `O=C(O)C1C2C=CC(C2)C1C(=O)N1CCN(CCO)CC1` (stereo not drawn), the Potency was 20 µM (active).
`CCOC(=O)c1sc(NC(=O)CSc2nc(C)cc(C(F)(F)F)n2)c(C#N)c1C` was tested, and the Potency was 20 µM (active).
`Nc1ccc(Nc2ccccc2)cc1` was tested, and the Potency was 56.2 µM (active).
`CCN(CC(=O)Nc1cccc(S(N)(=O)=O)c1)Cc1nc2ccccc2c(=O)[nH]1` was tested, and the Potency was 50.1 µM (active).
`CC1CCN(C(=S)c2cccc([N+](=O)[O-])c2)CC1` was tested, and the Potency was 44.7 µM (active).
`CC1CCN(C(=S)c2cccc(O)c2)CC1` was tested, and the Potency was 25.1 µM (active).
With `NS(=O)(=O)c1cccc(NC(=O)CSc2nc3ccccc3n2-c2ccccc2)c1` the Potency was 79.4 µM (active).
In the case of `COc1cc(OC)c(C(=S)N2CCCC2)cc1OC`, the Potency is reported as 20 µM (active).
In the case of `Cc1cccc(NC(=O)c2sc3nc(N4CCOCC4)c4c(c3c2N)CCCC4)c1`, the Potency is reported as 17.8 µM (active).
With `CC(=O)N1CCN(c2ccc(NCc3ccc(C(C)C)cc3)cc2)CC1` the Potency was 50.1 µM (active).
